Many of the other results were omitted from the sample, so hits are more common in it than they were.
T cruzi growth-1: T. cruzi intracellular proliferation inhibitors, primary screen, cell-based, beta-gal Tulahuen parasites, NIH3T3 host, luminescence. T. cruzi beta-gal in NIH3T3, GalScreen luminescence, 90 h. inhibition, % at 8.34 µM. 77,000 tested, 5.9% active;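 active = mean inhibition above about 93%, with at least 55% of replicates each passing it, limit read from the data, passing the limit was not always enough; inconclusive = only one of those two conditions holds; inactive = neither condition holds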
C diff growth: C. difficile growth inhibitors, primary screen, HTS; Clostridium difficile clinical isolate growth, OD600, 24 h; stronger effect = lower value; growth activity, negative = inhibition, % at 16 µg/mL (by protocol); 86,000 tested, 0.25% active; AID 1259249, 2017;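 active = mean growth activity at or below -80% and every replicate also at or below -80%; inconclusive = mean at or below -80% but some replicate above -80%; inactive = mean growth activity above -80%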;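 also: 0% = DMSO wells and -100% = levofloxacin 16 µg/mL wells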
T cruzi growth-2: T. cruzi intracellular proliferation inhibitors, confirmation, cell-based, NIH3T3 host, beta-gal parasite, luminescence, cherry-pick | shares compounds with T cruzi growth-1 | AID 651739, 2012 | 5,600 tested, 72% active | inhibition, % at 8.35 µM | T. cruzi beta-gal in NIH3T3, GalScreen luminescence, 90 h;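 active = mean replicate inhibition above about 95% and at least 55% of replicates individually reaching it, limit read from the data; inconclusive = only one of the two criteria is met; inactive = neither criterion is met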
T cruzi growth-3: inhibitors of intracellular T. cruzi replication, confirmation, NIH3T3 host cells, beta-gal parasites, cherry-pick, set 2. T. cruzi beta-gal in NIH3T3, GalScreen luminescence, 90 h. shares compounds with T cruzi growth-1. inhibition, % at 2.09 µM. 5,600 tested, 21% active;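 active = mean inhibition above about 95%, with at least 55% of replicates also reaching it, limit read from the data; inconclusive = meets just one of the two conditions; inactive = meets neither condition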;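 also: plate controls were neutral control median for no effect and positive control median for full effect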
NIH3T3 tox: cytotoxicity in mouse NIH/3T3 fibroblasts, confirmation, cytotoxicity control for T. cruzi proliferation inhibitor project, cell-based, cherry-pick, single point; 5,600 tested, 14% active; shares compounds with T cruzi growth-1; cytotoxicity (signal decrease), % at 8.35 µM; NIH/3T3 viability, CellTiter-Glo ATP luminescence, 90 h;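 active = mean signal decrease across replicates above about 35% based on untreated-well scatter, with enough replicates individually passing, limit read from the data; inconclusive = no rule stated though some were filed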;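 also: 0% = median of neutral control wells and 100% = median of positive control wells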
3T3 cytotox 2: NIH/3T3 fibroblast cytotoxicity, confirmation, cytotoxicity control, cell-based, cherry-pick, single point, set 2 | shares compounds with T cruzi growth-1 | NIH/3T3 viability, CellTiter-Glo ATP luminescence, 90 h | inhibition, % at 24.9 µM | 5,600 tested, 56% active;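 active = mean loss of cell viability signal at or above a set limit, and enough replicates individually reaching it; inconclusive = meets only the mean limit or only the replicate share; inactive = meets neither condition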;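 also: 0% = median of neutral control wells and 100% = median of positive control wells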
The depositor's hits bear a star; ? = inconclusive; . = no result shown.

SMILES | T cruzi growth-1 | C diff growth | T cruzi growth-2 | T cruzi growth-3 | NIH3T3 tox | 3T3 cytotox 2
COc1ccc(-c2ccc([C@@H]3[C@@H](CO)N4CCCCN(C(=O)Cc5ccccc5)C[C@H]34)cc2)cc1 | ? | 0.5 | 97.3* | 55.1 | 31.6 | 105.2*
COC(=O)[C@H]1[C@H](CO)[C@H]2Cn3c(ccc(-c4ccccc4F)c3=O)[C@@H]1N2C(=O)C1CC1 | -17.9 | -5.3 | . | . | . | .
O=C(O)[C@H]1[C@H](CO)[C@H]2Cn3c(ccc(-c4ccccc4F)c3=O)[C@@H]1N2C(=O)Nc1ccccc1 | 61.6 | -3.8 | . | . | . | .
COc1ccc(C(O)(c2cncnc2)C2CC2)cc1 (stereo not drawn) | . | -9.3 | . | . | . | .
O=C(O)[C@H]1[C@H](CO)[C@H]2Cn3c(ccc(-c4cncnc4)c3=O)[C@@H]1N2C(=O)NC1CCCC1 | 6.6 | -1.9 | . | . | . | .
COc1cccc(-c2ccc3n(c2=O)C[C@H]2[C@H](CO)[C@@H](C(=O)O)[C@@H]3N2Cc2ccccc2F)c1 | -36.6 | . | . | . | . | .
O=C(Cc1ccncc1)N1CCCCN2[C@H](CO)[C@H](c3ccc(C#CC4(O)CCCC4)cc3)[C@@H]2C1 | 93.1 | 3.2 | . | . | . | .
O=C(Cc1ccccn1)N1CCCCN2[C@H](CO)[C@H](c3ccc(-c4ccccc4F)cc3)[C@@H]2C1 | 96.6* | 19.8 | 108.8* | 72.3 | -11.4 | -11.8
C/C=C/c1ccc([C@H]2[C@H](CO)N3CCCCN(C(=O)Cc4cccnc4)C[C@@H]23)cc1 | 87.9 | -1.5 | . | . | . | .
CC(C)CC#Cc1ccc([C@@H]2[C@H](CO)N3CCCCN(C(=O)Cc4ccccn4)C[C@@H]23)cc1 | 96.9* | -9.7 | 107.5* | 72.6 | 15.2 | 103.9*
COc1ccc(C#Cc2ccc([C@@H]3[C@@H](CO)N4CCCCN(C(=O)Cc5ccncc5)C[C@@H]34)cc2)cc1 | 117.0* | 27.6 | 103.5* | 76.5 | 20.7 | 102.3*
O=C(Cc1ccccc1)N1CCCCN2[C@H](C1)[C@@H](c1ccc(-c3ccccc3)cc1)[C@@H]2CO | -2.2 | 50.2 | . | . | . | .
CC=Cc1ccc2n(c1=O)C[C@@H]1[C@@H](CO)[C@H](C(=O)OC)[C@H]2N1CC1CCOCC1 (mixture of isomers) | 49.8 | -9.5 | . | . | . | .
O=C(Cc1ccccc1)N1CCCCN2[C@H](CO)[C@@H](c3ccc(C#CC4(O)CCCC4)cc3)[C@H]2C1 | 88.3 | -0.4 | . | . | . | .
COc1cccc(-c2ccc([C@@H]3[C@H]4CN(C(=O)Cc5ccncc5)CCCCN4[C@H]3CO)cc2)c1 | 114.0* | -4.7 | 93.7 | 25.7 | 6.8 | 28.0
COc1ccc(-c2ccc([C@H]3[C@@H](CO)N4CCCCN(C(=O)Cc5ccccc5)C[C@H]34)cc2)cc1 | 90.9 | -1.4 | . | . | . | .
C/C=C/c1ccc(C2[C@@H]3CN(C(=O)C4CCC4)C[C@H]2N3)cc1 (stereo partly drawn) | . | -5.4 | . | . | . | .
CC=Cc1ccc2n(c1=O)C[C@H]1[C@H](CO)[C@@H](C(=O)OC)[C@@H]2N1C(=O)CC (mixture of isomers) | 29.7 | -1.4 | . | . | . | .
CCC(=O)N1[C@@H]2c3ccc(-c4cccc(F)c4)c(=O)n3C[C@H]1[C@H](CO)[C@H]2C(=O)OC | 34.1 | 1.0 | . | . | . | .
COC(=O)C[C@H]1CC[C@@H]2NC[C@@H](O)COC[C@H]2O1 | 70.7 | -1.1 | . | . | . | .
CC=Cc1ccc2n(c1=O)C[C@@H]1[C@@H](CO)[C@H](C(=O)OC)[C@H]2N1C(=O)CC1CC1 (mixture of isomers) | 4.6 | -5.9 | . | . | . | .
O=C(Cc1ccccn1)N1CCCCN2[C@H](CO)[C@H](c3ccc(C#Cc4ccccc4)cc3)[C@@H]2C1 | 116.2* | -17.7 | 108.6* | 69.9 | 36.3* | 46.0*
CC(C)CC#Cc1ccc([C@@H]2[C@@H](CO)N3CCCCN(C(=O)Cc4ccccn4)C[C@H]23)cc1 | 88.4 | -9.7 | . | . | . | .
C/C=C/c1ccc([C@H]2[C@H]3CN(C(=O)Cc4cccnc4)CCCCN3[C@H]2CO)cc1 | 2.8 | 1.1 | . | . | . | .
COC(=O)[C@@H]1[C@@H](CO)[C@@H]2Cn3c(ccc(-c4ccccc4)c3=O)[C@H]1N2CC1CCCCC1 | 11.1 | 2.9 | . | . | . | .
COc1ccc(C#Cc2ccc([C@H]3[C@@H](CO)N4CCCCN(C(=O)Cc5ccncc5)C[C@H]34)cc2)cc1 | 109.3* | -0.3 | 107.9* | 86.4 | 23.3 | 106.0*
COc1ccc(-c2ccc([C@H]3[C@H]4CN(C(=O)Cc5ccccc5)CCCCN4[C@H]3CO)cc2)cc1 | 73.8 | 5.8 | . | . | . | .
C/C=C/c1ccc(C2[C@@H]3CN(Cc4cccnc4)C[C@H]2N3)cc1 (stereo partly drawn) | . | -0.1 | . | . | . | .
